Reference: PubChem BioAssay AID540280 (National Center for Advancing Translational Sciences (NCATS), 2011)
The list shows a part of the results. Activity calls are given as the source filed them. Calls come from the whole dose curve.

molecular target: DNA polymerase beta (Homo sapiens) (UniProt P06746); assay: Inhibitors of DNA Polymerase Beta: Hit validation; settings: Pol beta primer extension/strand displacement, fluorescence kinetic
Text: The base excision repair system in human cells is a target for therapeutic modulation of the response to irradiation treatment and DNA-damaging drugs. A key enzyme in this system is the bi-functional DNA polymerase known as DNA polymerase Beta (Pol Beta). The following is a homogeneous kinetic assay to study the primer extension and strand-displacement reaction catalyzed by pol beta.
A stepwise description of the 1536-well assay is shown in next Table. Three microliters of reagents (buffer in column 3 and 4 as negative control and 10 nM Pol beta in columns 1, 2, and 5-48) was dispensed into 1,536-well black solid-bottomed plate. Compounds (23 nL) were transferred via Kalypsys pin tool equipped with 1536-pin array (10 nL slotted pins, V&P Scientific, San Diego, CA). The plates were incubated for 15 min at room temperature, and 1 uL substrate (50 nM final concentration) were added to start the reaction and immediately read at 0 min read on Viewlux reader. The plate were further incubated for 10 min at room temperature, and then read on Viewlux again. Throughout the screen, reagent bottle and all liquid lines were chilled and made light-tight to minimize reagent degradation. All screening operations were performed on a fully integrated robotic system (Kalypsys, San Diego, CA) containing one RX-130 and two RX-90 anthropomorphic robotic arms (Staubli, Duncan, SC). Library plates were screened starting from the lowest and proceeding to the highest concentration, and a double-dipping step of the highest concentration was required to access higher concentrations of compounds. Vehicle-only plates, with DMSO being pin-transferred to the entire column 5-48 compound area, were inserted uniformly at the beginning and the end of each library in order to monitor for and record any shifts in the background, which can be affected by reagent dispensers or loss in enzyme activity overtime. Screening data were corrected, normalized, and concentration-effect relationships were derived by using publicly-available curve fitting algorithms developed in-house (http://ncgc.nih.gov/pub/openhts). A four parameter Hill equation was fitted to the concentration-response data by minimizing the residual error between the modeled and observed responses.
Potency is the fitted concentration of half-maximal effect.

Potency, active:
Cc1c(CC(=O)N2CCN(C(=O)C3COc4ccccc4O3)CC2)c(=O)oc2c(O)c(O)ccc12 (configuration not stated) 2.24 µM
Cc1ccc2nc(-c3ccncc3)cc(C(=O)Nc3ccc(OC(F)F)cc3)c2c1 35.5 µM
Cc1c(CCC(=O)O)c(=O)oc2c(C)c(OCc3ccccc3Cl)ccc12 12.6 µM
COc1cc([C@H](Cc2ccccc2)NC(C)=O)oc(=O)c1 28.2 µM
O=C(Nc1ccc(S(=O)(=O)Nc2nccs2)cc1)c1cc(-c2ccncc2)nc2ccccc12 25.1 µM
COc1ccc(Cc2nnc(NC(=O)Cc3cccs3)s2)cc1 6.31 µM
Cc1ccc(C(=O)Oc2coc(CSc3nnc(NC(=O)c4cccs4)s3)cc2=O)cc1C 31.6 µM
